# Hits are enriched below; roughly 4.8% of the tested compounds scored in any of these assays.
# DAX1 inh-1 = inhibits human nuclear receptor DAX1; HEK293 Gal4-DAX1 luciferase reporter, luminescence; 340,000 compounds, 0.99% hits; AID 504766; inhibition, % at 6.75 µM; P51843;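 active = inhibition above the mean over all tested compounds plus 3 SD, cut at about 4.2% in these data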;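 note: 0% = DAX1-transfected cells with DMSO and 100% = empty-vector control cells with DMSO; inhibition shows as a rise in luminescence from relieved DAX1 repression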
# hcDAF-12 act = H. contortus DAF-12 activation, primary screen; HEK293 hcDAF-12 lit1-tk-luc reporter, luminescence; 0% DMSO, 100% Δ7-dafachronic acid; activation, % at 6.8 µM; 370,000 compounds, 1.4% hits;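 active = activation above the mean of all tested compounds plus 3 SD, cut at about 5.5% in these data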;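 note: 100% = response to 3 µM Δ7-dafachronic acid high control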
# SMARCA2 activ = increases SMARCA2 function in MMTV reporter cells; MG213 cells, MMTV-luciferase reporter, dexamethasone, overnight; activation, % at 9.1 µM; 370,000 compounds, 1% hits; AID 652017; in the data active = activation above about 7.8%;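 note: 0% = vehicle wells and 100% = reference activator wells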
# hgDAF12 agonist = hgDAF-12 agonism, primary luciferase screen; HEK293 GAL4-hgDAF12 UAS-luciferase reporter, agonist luminescence; normalized to butyrate control; activation, % at 6.8 µM; 370,000 compounds, 1.8% hits;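 active = activation above a cutoff set at the mean of all screened compounds plus 3 SD, cut at about 10% in these data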;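 note: 0% = DMSO wells and 100% = sodium butyrate wells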
# DAX1 inh-2 = blocks DAX1 repression of SF-1 activated StAR promoter. inhibition, % at 6.8 µM. HEK293T StAR-luciferase reporter, SF-1/DAX-1 repression relief. AID 652010. 370,000 compounds, 1.1% hits;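 active = inhibition above the mean over all tested compounds plus 3 SD, cut at about 3.6% in these data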;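 note: 0% = DAX-1 cells with DMSO and 100% = cells lacking DAX-1 with DMSO; higher inhibition means more luminescence from relief of DAX-1 repression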
# ssDAF-12 act = activates DAF-12 receptor from parasite S. stercoralis. HEK293 ssDAF-12/GRIP1 lit1-tk-luc reporter, luminescence; % of 3 µM dafachronic acid response. activation, % at 6.8 µM. 370,000 compounds, 1% hits. AID 652126;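 active = activation above the mean over all tested compounds plus 3 SD, cut at about 0.9% in these data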;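 note: 0% = DMSO-only wells and 100% = 3 µM delta7-dafachronic acid wells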
# SMARCA2 conf = SMARCA2 activation, confirmation screen; shares compounds with SMARCA2 activ; MG213 cells, MMTV-luciferase with dexamethasone, luminescence, overnight; MG213 cells expressing E1A, Rb sequestered; DMSO wells 0%, reference activator 100%; activation, % at 9.1 µM; 3,500 compounds, 30% hits;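 active = activation above its plate's cutoff, the mean activation of tested wells plus 3 SD, cut at about 7.9% in these data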
# VP16 Luc act = GAL4-VP16 reporter activation counter-screen; 3,500 compounds, 41% hits; activation, % at 9.1 µM; shares compounds with SMARCA2 activ; HEK293 GAL4-VP16 pG5luc reporter, luciferase luminescence; scaled: DMSO wells 0%, SAHA wells 100%;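 active = activation above the solvent-only control well mean plus 3 SD, averaged across control plates, cut at about 5.2% in these data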
# LXR ag = counter-screen for hcDAF-12 agonists: agonists of human LXR-beta. shares compounds with hcDAF-12 act. HEK293 Gal4-LXR tk-luc reporter, luminescence, 24 h; normalized: DMSO 0%, positive control 100%. 3,400 tested, under 10 active. activation, % at 6.8 µM;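 active = mean percent activation of the reporter above a cutoff set as the average over tested compounds plus their standard deviation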
# Target sequence (P55055 whole entry, looked up, the tested form may be a part): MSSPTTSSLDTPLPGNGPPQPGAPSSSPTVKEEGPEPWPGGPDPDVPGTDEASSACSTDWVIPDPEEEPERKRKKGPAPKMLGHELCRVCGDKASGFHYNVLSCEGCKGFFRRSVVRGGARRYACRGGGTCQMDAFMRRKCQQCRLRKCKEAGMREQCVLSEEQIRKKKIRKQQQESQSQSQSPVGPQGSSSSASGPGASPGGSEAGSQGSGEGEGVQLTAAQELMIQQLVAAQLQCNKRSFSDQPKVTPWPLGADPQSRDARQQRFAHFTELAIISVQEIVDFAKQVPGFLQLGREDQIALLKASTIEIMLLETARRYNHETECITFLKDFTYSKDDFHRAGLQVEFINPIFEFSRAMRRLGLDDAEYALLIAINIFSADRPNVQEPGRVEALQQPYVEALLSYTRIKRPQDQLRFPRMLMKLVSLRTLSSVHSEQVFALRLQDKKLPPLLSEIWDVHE
# hcDAF12 conf = hcDAF-12 agonism, confirmation assay; activation, % at 6.8 µM; AID 743032; shares compounds with hcDAF-12 act; 3,400 compounds, 61% hits; HEK293 hcDAF-12 lit1-tk-luc reporter, luminescence; % of Δ7-dafachronic acid response;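 active = mean activation across triplicate tests above the threshold derived from the earlier primary screen, cut at about 5.5% in these data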;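 note: 0% = DMSO only wells and 100% = 3 µM Δ7-dafachronic acid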
# hgDAF12 ag = hgDAF-12 agonism, confirmation assay | HEK293 GAL4-hgDAF12 luciferase reporter, agonist mode; percent of butyrate response | 3,300 compounds, 80% hits | AID 743050 | shares compounds with hgDAF12 agonist | activation, % at 6.8 µM;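 active = mean activation over triplicate wells above the hit cutoff derived from the earlier primary screen, cut at about 11% in these data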;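 note: 0% = DMSO low control and 100% = 2 mM sodium butyrate high control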
# LXR ag 2 = LXR-beta agonism as DAF-12 counter-screen; shares compounds with hgDAF12 agonist; HEK293 Gal4-LXR luciferase reporter, 24 h; activation, % at 6.8 µM; 3,300 tested, under 10 active;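 active = mean activation of the triplicate above a set limit carried over from the primary screen, none filed active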
# Active calls of the source: *; . = no result given.
SMILES,DAX1 inh-1,hcDAF-12 act,SMARCA2 activ,hgDAF12 agonist,DAX1 inh-2,ssDAF-12 act,SMARCA2 conf,VP16 Luc act,hgDAF12 ag,LXR ag 2,others
CC1CCN(C(=S)NCCc2ccccc2)CC1,1,3,8.7*,14*,2,0,11*,6.7*,11*,1,
Cc1cccc(OCCCC(=O)Nc2nc3ccccc3[nH]2)c1,-1,0,18*,14*,0,-1,14*,2,7,0,
CC(C)(C)S(=O)(=O)c1cnc2c(-c3ccc(Cl)cc3)cnn2c1N,3,-1,4,3,0,-1,.,.,.,.,
COc1ccc(CN(CC(=O)NCC2CCCO2)C(=O)CNS(=O)(=O)c2ccc(C)cc2)cc1 (stereo not given),0,-2,0,1,0,0,.,.,.,.,
CCCCCC(O)(CCN1CCCCC1)c1ccc(OCC)cc1 (stereo not given),0,-1,2,1,0,-1,.,.,.,.,
CCCOc1ccc2c3c(c(=O)oc2c1)CCCC3,0,0,0,1,-1,-1,.,.,.,.,
O=C(NC1CCCC1)C1CC1c1ccccc1 (stereo not given),0,-1,5,-1,0,-2,.,.,.,.,
CN(C(=O)COC(=O)c1ccc2c(c1)OCO2)C1CCCCC1,2,1,9.9*,13*,1,-1,6,3,7,0,
O=c1[nH]c(/C=C\c2cccc(F)c2)nc(O)c1[N+](=O)[O-],1,0,-1,0,0,-1,.,.,.,.,
Cc1noc(NC(=O)c2ccc(Cl)c(Cl)c2)c1Cl,4,-2,-2,0,0,-1,.,.,.,.,
c1ccc(-n2cnc3cc(NCc4cccs4)ccc32)cc1,2,-1,-3,-2,0,-2,.,.,.,.,
CCCOc1cccc(C(=O)Nc2ccc(CN3CCOCC3)cc2)c1,-1,-1,-2,-1,0,-1,.,.,.,.,
C(=N\N1CCN(c2ccccn2)CC1)/c1ccco1,-1,-2,1,2,0,-1,.,.,.,.,
N#C/C(=C\c1ccc(OCc2ccc(C(=O)O)cc2)cc1)C(=O)N1CCOCC1,-6,14*,10*,19*,4,1.6*,2,15*,21*,1,LXR ag=1;hcDAF12 conf=7.8*
Nc1ccccc1C#Cc1ccc2[nH]ccc2c1,7.2*,3,10*,14*,1,0,12*,11*,12*,0,
O=C(O)C(=O)/C(=C\c1ccc([N+](=O)[O-])cc1)c1ccc2ccccc2n1,2,5,8.7*,22*,3,1,3,11*,18*,1,
COc1cc(OC)cc(-c2nc3ccccc3s2)c1,2,8.6*,8.2*,17*,1,1,11*,5,15*,1,LXR ag=1;hcDAF12 conf=13*
O=C(CSc1nnc(-c2ccc(O)cc2)o1)Nc1ccccc1,0,3,8.6*,16*,2,0,11*,8.1*,14*,1,
COc1ccc(C2=NOC(CNC(N)=S)C2)cc1 (stereo not given),4.5*,4,13*,13*,2,1,7,7.7*,15*,1,
OCCCN=c1cc(-c2ccccc2)oc2ccc(Cl)cc12,1,4,12*,18*,0,0,37*,6.3*,11*,0,
Cc1cccc(NC(=O)CCc2nc3sc4c(c3c(=O)[nH]2)CCCC4)c1,0,-2,0,3,-1,-1,.,.,.,.,
CC(CCc1ccccc1)NC(=O)[C@@H]1Cc2ccccc2CN1 (stereo not given in full),-1,1,0,3,0,-1,.,.,.,.,
COc1ccc(OC)c2nc(-c3ccc4c(c3)OCO4)ccc12,5.7*,6.4*,8.6*,15*,2,1,8,16*,18*,1,
O=C(O)c1ccc(N=Nc2c(O)[nH]c3cc(Cl)ccc23)cc1,6.4*,5,14*,17*,3.7*,0,12*,14*,19*,1,
CC(/C=N/NC(=O)c1ccccn1)=C\c1ccco1,.,4,8.7*,14*,2,1.2*,12*,14*,11*,1,
SMILES,DAX1 inh-1,hcDAF-12 act,SMARCA2 activ,hgDAF12 agonist,DAX1 inh-2,ssDAF-12 act,SMARCA2 conf,VP16 Luc act,hgDAF12 ag,LXR ag 2,others
CCOc1ccc(/C=N/N(C)c2ccccc2)cc1OC,3,4,8.5*,14*,3,-1,8.1*,12*,16*,1,
CSc1ccc(/C=N/NC(=O)c2cccc(O)c2)cc1,-1,4,9.6*,15*,4.1*,0,6,14*,18*,1,
O=C(Nc1ccc(CN2CCOCC2)cc1)c1ccc(Cl)cc1,0,-2,1,2,-1,-2,.,.,.,.,
Cc1nn(Cc2c(F)c(F)c(F)c(F)c2F)c(C)c1NC(=O)c1cccc(COc2ccccc2Cl)c1,-3,4,13*,20*,1,0,4,13*,9,0,
CC1CCN(C(=O)CSc2nc3c(c(=O)n(C)c(=O)n3C)n2C)CC1,0,-1,-3,-2,0,-1,.,.,.,.,
O=c1c2c(nc3cc(-c4ccc(F)cc4)[nH]n13)CCC2,1,6.4*,12*,15*,4.1*,0,13*,12*,17*,1,
CCOc1ccc2ncc(S(=O)(=O)c3ccc(C)cc3)c(N3CCC4(CC3)OCCO4)c2c1,-2,-5,-3,-4,-1,-2,.,.,.,.,
Cc1ccc(-c2cc(-c3nnc(SCC(=O)Nc4cccc5ccccc45)n3N)[nH]n2)cc1,.,0,-6,-1,0,-1,.,.,.,.,
O=C1CC(c2ccccc2)Sc2nc3ccccc3n21 (stereo not given),3,6.9*,12*,19*,4.0*,1.1*,8.8*,8.6*,12*,1,LXR ag=1;hcDAF12 conf=7.3*
CSc1cccc(CNC(=O)C2CCC(=O)N(CCc3ccccn3)C2)c1 (stereo not given),0,-1,6,1,-1,-2,.,.,.,.,
